Reference: ChEMBL document CHEMBL3988442, “University of Dundee, Small-Polar-MMV Screening Library” (2021)
About 1,200 (3.2%) of roughly 38,000 compounds showed an effect of 50% or more. The median lay at about -58%. Shown is part of a subset that was picked to be rich in strong results.

What follows are compounds tested on Plasmodium falciparum (assay: Calibr Malaria Delayed Death Assay SOP). Conditions: concentration 4.99e-06 (unit not given; other assays of the set use mol/L).
Type: functional, organism-based
Design: scale not given: in the data most compounds retested in dose-response had high values
With `NC(=O)C1Cn2ccnc2C2(CCN(C(=O)c3ccncc3)CC2)O1` (stereo not drawn) the “Percent Effect” value was -59.21%.
With `CCc1cnc(C)nc1NCCN1CCC(O)CC1` the “Percent Effect” value was -33.54%.
`CCS(=O)(=O)N1CCC2(CCN(Cc3nccs3)CC2)CC1.O=C(O)C(F)(F)F` was tested, and the “Percent Effect” value was -47.71%.
In the case of `COc1coc(C(=O)Nc2nc(-c3ccccn3)cs2)cc1=O`, the “Percent Effect” value was 19.28%.
In the case of `Cn1cc(CN2CCCC3(COCCN(c4cccnc4)C3)C2)cn1.O=C(O)C(F)(F)F.O=C(O)C(F)(F)F` (stereo not drawn), the “Percent Effect” value was -73.12%.
In the case of `O=c1[nH]nc2c(S(=O)(=O)N3CCCCC3)cccn12`, the “Percent Effect” value was -53.1%.
With `CCc1cc(NCCc2cccnc2)n2nc(C)c(C)c2n1` the “Percent Effect” value was -66.72%.
For `Cc1ccc(CN(C)C(=O)CCn2c(=O)n(C)c3ccccc32)o1`, the “Percent Effect” value was -119.3%.
For `CCc1ccc(CNC(=O)Cn2ccc3sccc3c2=O)cc1`, the “Percent Effect” value was -94.67%.
`CC(=O)N1CCC(NCc2cccnc2N(C)Cc2ccccc2)CC1` was tested, and the “Percent Effect” value was -58.67%.
For `O=C(NCC(O)CO)Nc1cc(Br)ccc1F` (stereo not drawn), the “Percent Effect” value was -140%.
With `CCNc1ncc2c(n1)CN(c1ccc(OC(F)(F)F)cc1)C2=O` the “Percent Effect” value was 14.47%.
For `CN(C)CCn1c2c(ccc1=O)CCN(C(=O)c1ccoc1)CC2.O=C(O)C(F)(F)F`, the “Percent Effect” value was -90.05%.
In the case of `CC1CCN(CCCNS(=O)(=O)c2cccc(F)c2)CC1.Cl`, the “Percent Effect” value was 53.06%.
With `CCC(NC1CCN(S(C)(=O)=O)CC1)c1cccs1` (stereo not drawn) the “Percent Effect” value was -138.1%.
`Cc1ncc(CN(C)CC(O)c2cccc(C(F)(F)F)c2)s1` (stereo not drawn) was tested, and the “Percent Effect” value was 53.4%.
For `CC1CCN(C(=O)c2cnc3cc(C(=O)N(C)C)n(C)c3c2)CC1`, the “Percent Effect” value was -87.49%.
`Cc1cc(CN(C)C2CCCN(Cc3noc(C)n3)C2)no1` (stereo not drawn) was tested, and the “Percent Effect” value was -96.62%.
For `CN1CCN(C[C@@H]2OC[C@H]3CN(CCc4ccccc4)CC[C@H]32)CC1.O=C(O)C(F)(F)F.O=C(O)C(F)(F)F.O=C(O)C(F)(F)F`, the “Percent Effect” value was 64.83%.
With `COCCN1CCC(c2nc3ccc(NC(C)C)cn3n2)CC1.O=C(O)C(F)(F)F` the “Percent Effect” value was -58.6%.
With `CS(=O)(=O)NC[C@]12COC[C@H]1CN(C(=O)CC1CCCC1)C2` the “Percent Effect” value was -153.3%.
With `COC[C@@H]1CC[C@H]2[C@H](CCN2S(=O)(=O)c2cccc(F)c2)O1` the “Percent Effect” value was -8.99%.
`CCN1CCC(CNCc2cc(C)ccc2OC)C1` (stereo not drawn) was tested, and the “Percent Effect” value was 82.22%.
In the case of `CC1c2ncc(Cn3cccn3)n2CCN1Cc1ccccn1.O=C(O)C(F)(F)F.O=C(O)C(F)(F)F` (stereo not drawn), the “Percent Effect” value was -97.72%.
In the case of `COc1ccccc1CC(C)N(C)CCS(C)(=O)=O` (stereo not drawn), the “Percent Effect” value was -4.563%.
With `O=C(C1CCCC1)N1CCC(c2n[nH]c3nccnc23)CC1` the “Percent Effect” value was -90.69%.
In the case of `CC(C)(C)OC(=O)NC1CCCN(Cc2cccs2)C1` (stereo not drawn), the “Percent Effect” value was 25.55%.
For `CCCC(=O)N1CCC2(CC1)CC(NC(C)=O)c1ccccc1O2` (stereo not drawn), the “Percent Effect” value was -58.82%.
